Compounds without any hit were thinned out: in the full panel of roughly 79,000, 15% have a hit. A number with no mark means an inactive call. Calls of active or inactive are those of the source. Cut-off read from the data, not from the text of the source: active = growth inhibition above about 70%; inactive = the rest.

The test is described as follows: NCI Yeast Anticancer Drug Screen. Data for the wt1 strain (AID 149).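 Note: 0% = growth of vehicle-treated wt1 cultures.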 To be noted: S. cerevisiae wt1 strain (SPY 50644) growth inhibition, stronger effect = higher value. The method, then: Growth inhibition of yeast strains with defined genetic alterations is measured as a screen for potential anti-cancer activity. Selected strains with alterations in DNA damage repair or cell cycle control were exposed to compounds and growth inhibition was measured relative to vehicle treated controls. The strain used in this assay is wt1

As for `N=C(N)c1ccc(N=Nc2c(O)ccc3c2[nH]c2ccccc23)cc1`, the growth inhibition reads like this: (at 1.2 µM) -2%; (at 3.7 µM) -1%; (at 11.0 µM) 69%; (at 33.0 µM) 95% (active); (at 100.0 µM) 97% (active).
As to `O=C1C(C(O)(C(F)(F)F)C(F)(F)F)CCC1C(O)(C(F)(F)F)C(F)(F)F` (stereo not given), the growth inhibition is 3% (at 1.2 µM); 6% (at 3.7 µM); 8% (at 11.0 µM); 19% (at 33.0 µM); 33% (at 100.0 µM).
For `Cc1ccccc1C1=C(CC(=O)O)c2ccccc2CC1C` (stereo not given), in that order: 4%, 8%, 29%, 96% (active) and 96% (active).
For `Cc1[nH]nc(C(F)(F)F)c1N=NN(C)C`, in that order: -4%, 37%, 46%, 99% (active) and 99% (active).
For `Cc1ccc(Nc2n[nH]c(=S)s2)cc1C`, in that order: -23%, -22%, -19%, 1% and 81% (active).
As to `O=Cn1c2ccccc2c2ccccc21`, the growth inhibition reads like this: (at 1.2 µM) -16%; (at 3.7 µM) -14%; (at 11.0 µM) -8%; (at 33.0 µM) -7%; (at 100.0 µM) 23%.
Take `COc1ccc(/C=C2\S/C(=N/Nc3nc(-c4ccccc4)cs3)NC2=O)cc1OC`: the growth inhibition reads like this: (at 1.2 µM) 50%; (at 3.7 µM) 90% (active); (at 11.0 µM) 97% (active); (at 33.0 µM) 96% (active); (at 100.0 µM) 95% (active).
For `CCOC(=O)/C=C1\CCCn2c1ncc(C(=O)OCC)c2=O`, in that order: 2%, 5%, 6%, 10% and 17%.
